Results: PubChem BioAssay (EPA / NIEHS)
The source holds several records for some structures; these can differ, active in one and inactive in another. Active and inactive are the calls of the source. The calls were made as follows: active = hit-call score of the fitted dose curve at least 0.9, where 1 is the maximum; inactive = score below 0.9.

Assay: APR_HepG2_MitoticArrest_72hr: Apredica 72-hour HepG2 Assay for Mitotic Arrest (AID 2282918)
Conditions: high-content imaging, actives raise or lower the signal
Experimental: APR_HepG2_72hr is a cell-based, multiplexed-readout assay that uses HepG2, a human liver cell line, with measurements taken at 72 hours after chemical dosing in a 384-well plate.APR_HepG2_MitoticArrest_72hr is one of 10 assay component(s) measured or calculated from the APR_HepG2_72hr assay. It is designed to make measurements of cell phenotype, a form of morphology reporter, as detected with fluorescence intensity signals by HCS Fluorescent Imaging technology.Data from the assay component APR_HepG2_MitoticArrest_72hr was analyzed into 1 assay endpoint. This assay endpoint, APR_HepG2_MitoticArrest_72hr, was analyzed with bidirectional fitting relative to DMSO as the negative control and baseline of activity. Using a type of morphology reporter, measures of protein for gain or loss-of-signal activity can be used to understand the signaling at the pathway-level as they relate to the gene . Furthermore, this assay endpoint can be referred to as a primary readout, because this assay has produced multiple assay endpoints where this one serves a signaling function. To generalize the intended target to other relatable targets, this assay endpoint is annotated to the cell cycle intended target family, where the subfamily is arrest.
Cells were treated with dimethyl sulfoxide (DMSO) as a solvent control at a final concentration of 0.5% v/v or with compounds in DMSO with a resulting final DMSO concentration of 0.5% v/v. Compound treatment was done at concentrations of 0.39, 0.78, 1.56, 3.12, 6.24, 12.5, 25, 50, 100, and 200 uM in duplicate on each plate. Cells were treated with compounds for 1, 24, or 72 hr. Carbonyl […] m-chloro-phenylhydrazone (CCCP) and taxol were used as positive controls for mitochondrial function and cytoskeletal stability, respectively; DMSO served as the negative control for this experiment. Cells were fixed by the direct addition of 50 uL formaldehyde in Hank's Balanced Salt Solution (HBSS) to a final concentration of 3.7%. After incubation in the fixation medium for 30 min at room temperature (293-298 K), cells were rinsed twice with HBSS and treated with cell permeabilization buffer (16 uL of 0.5% Triton X-100) for 10 min at room temperature (293-298 K) before labeling. For mitochondrial membrane potential and mitochondrial measurements, pre-fixed cells were incubated with 50 uL of MitoTracker Red CMXRos (Invitrogen) at a concentration of 250 nM for 30 min before fixation. In the remaining cases, post-fixed cells were labeled by incubation with a multiplexed mixture of primary antibodies in HBSS for 60 min at room temperature (293-298 K) to detect immunoreactivity of c-Jun (1:500), phospho-histone H3 (1:100), phospho-histone H2A.x (1:200), p53 (1:400), alpha-tubulin (1:200) and Hoechst 33342 (2 ug/mL). Cells were labeled for multiplexed imaging on two separate plates: a) Hoechst 33342, MitoTracker Red, phospho-histone H3, and alpha-tubulin, and b) Hoechst 33342, phospho-histone H2A.x, and c-Jun. A final rinse with HBSS (50 uL) was performed before analysis. The primary and secondary antibodies for the proteins were phospho-histone H3 (rabbit anti-phospho-histone H3 and FITC-donkey anti-rabbit IgG), phospho-histone H2A.x (mouse anti-phospho-histone H2A.x and FITC-donkey anti-mouse IgG), c-Jun (rabbit anti-phospho-c-Jun and Cy3-donkey anti-rabbit IgG), p53 (sheep anti-p53 and Cy5-donkey anti-sheep IgG), alpha-tubulin (mouse anti-alpha-tubulin and Cy5-donkey anti-mouse IgG). These antibodies are available as the CellCiphr HepG2 assay kit (Millipore).Digital images of each well were captured using a Cellomics ArrayScan VTI (Thermo Scientific Cellomics) (0.8 NA objective, 0.63x optical coupler, and XF-93 filter set) at 20x magnification. The images were acquired using the autofocus feature of the ArrayScan instrument, which entails the following steps. First, the camera focuses on channel 1 (Hoechst 33342), where nuclei are identified. Second, a Z offset of 1 um is used for capturing mitochondria (MitoTracker Red). […]

Structure (SMILES)	outcome	AC50
CN(C)C(=O)Nc1ccc(Cl)c(Cl)c1	inactive	
CCOC(=O)[C@H](C)Oc1ccc(Oc2nc3ccc(Cl)cc3o2)cc1	inactive	
O=C(c1ccc(O)cc1O)c1ccc(O)cc1O	inactive	
COC(=O)c1ccc(I)cc1S(=O)(=O)NC(=O)Nc1nc(C)nc(OC)n1	inactive	
CCN(Cc1c(F)cccc1Cl)c1c([N+](=O)[O-])cc(C(F)(F)F)cc1[N+](=O)[O-]	inactive	
S=C([S-])NCCNC(=S)[S-].[Mn+2]	inactive	
CCCN(CCC)C(=O)SCC	inactive	
COC(=O)c1ccccc1C(=O)O	inactive	
CCCCOC(=O)C(C)Oc1ccc(Oc2ccc(C(F)(F)F)cn2)cc1 (stereo not given)	inactive	
COC(=O)c1ccccc1S(=O)(=O)NC(=O)Nc1nc(OC(F)F)cc(OC(F)F)n1	inactive	
CC(=O)S[C@@H]1CC2=CC(=O)CC[C@]2(C)[C@H]2CC[C@@]3(C)[C@@H](CC[C@@]34CCC(=O)O4)[C@H]12		53.6 µM (active)
OB(O)O	inactive	
S=C(S)NCCNC(=S)S.[Mn+2].[S-]C([S-])=NCCN=C([S-])[S-].[Zn+2]	inactive	51.9 µM (active) [middle of 5 runs]
CCNc1nc(N)nc(Cl)n1	inactive	
C[C@]12CC[C@@H]3c4ccc(O)cc4C[C@@H](CCCCCCCCCS(=O)CCCC(F)(F)C(F)(F)F)[C@H]3[C@@H]1CC[C@@H]2O (stereo not given in full)	inactive	
CCCOC(=O)c1ccc(C(=O)OCCC)nc1	inactive	
CSC(=O)c1cccc2nnsc12	inactive	
CC(=O)[C@H]1CC[C@H]2[C@@H]3CCC4=CC(=O)CC[C@]4(C)[C@H]3CC[C@]12C		81.6 µM (active)
COC(=O)c1c(Cl)nn(C)c1S(=O)(=O)NC(=O)Nc1nc(OC)cc(OC)n1	inactive	
C#C[C@]1(O)CC[C@H]2[C@@H]3CCC4=CC(=O)CC[C@@H]4[C@H]3CC[C@@]21CC	inactive	

Structure (SMILES)	outcome	AC50
COc1nc(C)nc(NC(=O)NS(=O)(=O)c2ccccc2OCCCl)n1	inactive	
C[C@]12C[C@H](O)[C@H]3[C@@H](CCC4=CC(=O)CC[C@@]43C)[C@@H]1CC[C@@H]2C(=O)CO		86.1 µM (active)
CC(C)CCCCCCc1ccc(O)cc1		30.9 µM (active)
O=C(O)C1(C(=O)Nc2ccc(Cl)cc2Cl)CC1	inactive	
COC(=O)CSc1cc(N=c2sc(=O)n3n2CCCC3)c(F)cc1Cl	inactive	
COC(=O)c1ccc(CNS(C)(=O)=O)cc1S(=O)(=O)NC(=O)Nc1nc(OC)cc(OC)n1	inactive	
CCOC(=O)NCCOc1ccc(Oc2ccccc2)cc1	inactive	
CCC(C)OC(=O)N1CCCCC1CCO (stereo not given)	inactive	
CCCCOCCOCCOCc1cc2c(cc1CCC)OCO2	inactive	
CCOC(=O)COc1cc(-n2ncc(C(F)(F)F)c(C)c2=O)c(F)cc1Cl	inactive	
CCOC(=O)C(C)Oc1ccc(Oc2nc3ccc(Cl)cc3o2)cc1 (stereo not given)	inactive	
CC(C)(c1ccc(O)cc1)c1ccc(O)cc1	inactive	
CC1(C)C(C=C(Cl)Cl)C1C(=O)OCc1cccc(Oc2ccccc2)c1 (stereo not given)	inactive	
C#CCOC(=O)[C@@H](C)Oc1ccc(Oc2ncc(Cl)cc2F)cc1	inactive	
Oc1ccc(C(c2ccc(O)cc2)C(Cl)(Cl)Cl)cc1		85.6 µM (active)
C=CCOC(Cn1ccnc1)c1ccc(Cl)cc1Cl (stereo not given)		78.5 µM (active)
c1ccc2[nH]c(-c3cscn3)nc2c1	inactive	
COc1c(Cl)ccc(Cl)c1C(=O)O	inactive	
CCCCOC(=O)[C@@H](C)Oc1ccc(Oc2ccc(C(F)(F)F)cn2)cc1	inactive	
